The campaign covered roughly 56,000 sequences. About 5,400 (9.6%) were called active. No stated cut-off is given here; in the data, active = GI50 up to about 1.1 µM and inactive = higher. Only a selection was taken, and actives are over-represented in it overall. Potency and affinity values are given separately.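 These data come from cells grown in 96-well plates and exposed to compound for 48 hours at five concentrations. At the GI50, growth is halved.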
test system: K562; test: NCI tumour cell line growth inhibition, 48 h

Q: With “[Bis(aminomethyl)pentamethylenesilane]dichloropaltinum(II), CHEMBL2146202” as the substance, how does the GI50 read?
A: 3.47 µM

Q: With “[Bis(aminomethyl)tetramethylenesilane]dichloropaltinum(II), CHEMBL2146205” as the substance, how does the GI50 read?
A: 10.2 µM

Q: Which GI50 does the source give for “[Bis(aminomethyl)tetramethylenesilane]tetrachloropaltinum(IV), CHEMBL2146189” here?
A: 2.57 µM

Q: “cis-Bis[[(trimethylsilyl)methyl]amino]tetrachloroplatinum(IV), CHEMBL2146191” was tested. Which GI50 did it give?
A: 2.92 µM

Q: “[Bis(aminomethyl)dimethylsilane]tetrachloroplatinum(IV), CHEMBL2146190” was tested. Which GI50 did it give?
A: 3.78 µM

Q: How did the GI50 turn out when “[Bis(aminomethyl)pentamethylenesilane]tetrachloropaltinum(IV), CHEMBL2146204” was run?
A: 1.79 µM

Q: Which GI50 does the source give for “[Bis(aminomethyl)diethylsilane]tetrachloroplatinum(IV), CHEMBL2146203” here?
A: 0.916 µM

Q: How did the GI50 turn out when “[Bis(aminomethyl)ethylmethylsilane]tetrachloroplatinum(IV), CHEMBL2146192” was run?
A: 1.69 µM

Q: With “[Bis(aminomethyl)dimethylsilane]dichloroplatinum (II), CHEMBL2146201” as the substance, how does the GI50 read?
A: 16.5 µM

Q: With CHLOROTRIPHENYLSTANNANE, CHEMBL515580 as the substance, how does the GI50 read?
A: 0.0256 µM

Q: Which GI50 does the source give for CISPLATIN, CHEMBL11359 here?
A: 5.56 µM

Q: For “mu-(1,7-nanodiamine-N,N')bis-(cis-aminedichloroplatimum (II)), CHEMBL2146215”, which GI50 is on record?
A: 30.7 µM
